# Results published in PubChem BioAssay (NCI).
# This is part of a sample that, as a whole, favours compounds with a hit. Of some 79,000 tested, about 15% had one in any assay. Unmarked numbers belong to inactive results. Calls of active or inactive are those of the source. Cut-off read from the data, not from the text of the source: active = growth inhibition above about 70%; inactive = the rest.
# Legend:
# [1] = NCI Yeast Anticancer Drug Screen. Data for the rad50 strain (AID 155);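 note: 0% = growth of vehicle-only cultures of the same strain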; conditions: S. cerevisiae rad50 strain growth inhibition, active compounds read high
# In short: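 Genetically altered yeast (DNA repair pathway); compound treatment; growth inhibition vs vehicle ctrl.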
# [2] = NCI Yeast Anticancer Drug Screen. Data for the mec2-1 strain (AID 157); conditions: S. cerevisiae mec2-1 strain, active compounds read high
# In short: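 Using mec2-1 yeast: add compound, measure growth, express inhibition versus vehicle-treated cultures.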
# [3] = NCI Yeast Anticancer Drug Screen. Data for the sgs1 mgt1 strain (AID 161);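 note: 0% = growth of cultures given vehicle only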; conditions: S. cerevisiae sgs1 mgt1 strain, active compounds read high
# In short: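 Growth of a repair-deficient yeast mutant was monitored after compound treatment and expressed as inhibition relative to vehicle-treated cultures.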
# [4] = NCI Yeast Anticancer Drug Screen. Data for the cln2 rad14 strain (AID 165);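 note: 0% = growth equal to vehicle treated cultures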; conditions: S. cerevisiae cln2 rad14 strain, active compounds read high
# In short: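 Yeast strain cln2 rad14, bearing defects in cell cycle control and DNA repair, serves as the test system; values reflect growth inhibition compared with vehicle.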
# [5] = NCI Yeast Anticancer Drug Screen. Data for the bub3 strain (AID 167); conditions: S. cerevisiae bub3 mutant strain, active compounds read high
# In short: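 Yeast carrying a defined mutation is treated with each compound, and growth is compared with that of vehicle-exposed cells to give inhibition.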
# [6] = NCI Yeast Anticancer Drug Screen. Data for the mlh1 rad18 strain (AID 175); conditions: S. cerevisiae mlh1 rad18 strain growth inhibition, active compounds read high
# In short: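 Steps: expose repair-defective yeast to compound; measure growth; express inhibition against vehicle-treated controls.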
# [7] = at 5.0 µM (retest, dose inferred, filed as 0.5)
# [8] = at 50.0 µM (retest, dose inferred, filed as 5.0)
Compound,"growth inhibition [1, 7]","growth inhibition [1, 8]",growth inhibition ([1]; at 50.0 µM),"growth inhibition [2, 7]","growth inhibition [2, 8]",growth inhibition ([2]; at 50.0 µM),"growth inhibition [3, 7]","growth inhibition [3, 8]",growth inhibition ([3]; at 50.0 µM),"growth inhibition [4, 7]","growth inhibition [4, 8]",growth inhibition ([4]; at 50.0 µM),"growth inhibition [5, 7]","growth inhibition [5, 8]",growth inhibition ([5]; at 50.0 µM),"growth inhibition [6, 7]","growth inhibition [6, 8]",growth inhibition ([6]; at 50.0 µM)
Nc1nc(N)c(-c2cccc(C(F)(F)F)c2)c(Cc2cccc(C(F)(F)F)c2)n1,-2%,98% (active),99.6% (active),14%,98% (active),99.3% (active),-1%,98% (active),99.3% (active),24%,91% (active),98.9% (active),-4%,95% (active),99.2% (active),0%,99% (active),99.6% (active)
NSc1ccccn1,7%,74% (active),90.4% (active),9%,93% (active),93.5% (active),11%,79% (active),97.8% (active),29%,84% (active),89.7% (active),3%,92% (active),99% (active),4%,85% (active),96.7% (active)
S=C(S)NCCN1CCNCC1,9%,-14%,36.8%,-20%,-10%,-38.1%,0%,-16%,-27.9%,-3%,1%,73.8% (active),-6%,-11%,-40.6%,-4%,-1%,-10.3%
N#CC(=C1C=CC(=NO)C=C1)c1cccc2ccccc12,36%,91% (active),93.2% (active),15%,94% (active),95.5% (active),39%,92% (active),93.1% (active),3%,91% (active),90.2% (active),5%,91% (active),96.2% (active),28%,91% (active),87.8% (active)
CCC(=S)N(C)O,95% (active),96% (active),66.5%,99% (active),98% (active),50.9%,100% (active),98% (active),69%,98% (active),91% (active),45.1%,100% (active),97% (active),52%,98% (active),97% (active),86.2% (active)
O=[N+]([O-])c1ccc(N/N=C/c2cccnc2)cc1,20%,49%,66.4%,-5%,6%,-12.1%,1%,26%,60.1%,3%,15%,-0.05%,3%,44%,29.4%,9%,26%,45.5%
Nc1ccc2c(c1)[nH]c(=O)c1cc(Cl)c(Cl)cc12,87% (active),94% (active),96.3% (active),27%,60%,40.4%,49%,70% (active),78.2% (active),63%,77% (active),13.1%,-1%,84% (active),9.65%,53%,85% (active),92.9% (active)
COc1cc2c(cc1OC)-c1nc(Nc3ccccc3)sc1CC2,-6%,92% (active),43.4%,-1%,94% (active),86.7% (active),-3%,88% (active),82% (active),5%,88% (active),29.1%,1%,92% (active),78.5% (active),-4%,95% (active),93% (active)
CCN1CCC(O)(/C=C/c2ccccc2)C(C(=O)/C=C/c2ccccc2)C1 (stereo not given),11%,89% (active),97.7% (active),6%,80% (active),98.2% (active),13%,82% (active),97.8% (active),13%,74% (active),85.1% (active),8%,94% (active),98.9% (active),19%,93% (active),96% (active)
CCOC(=O)/C=C(/Cl)C(=O)OCC,12%,98% (active),98.5% (active),5%,99% (active),99.4% (active),7%,98% (active),99.5% (active),1%,99% (active),99% (active),18%,99% (active),99.2% (active),6%,99% (active),99.1% (active)
CCC(c1ccccc1)N1C(=O)c2ccccc2S1(=O)=O (stereo not given),-3%,-3%,33.4%,-2%,22%,14.3%,-1%,-2%,25.3%,-6%,-3%,-19.6%,23%,50%,92.2% (active),-3%,-2%,32.5%
NC(=S)N/N=C/c1cn(CCCl)c2ccccc12,7%,30%,57.5%,-49%,49%,19.8%,-17%,63%,62.9%,2%,59%,42.9%,-11%,56%,24.1%,-32%,35%,45.9%
O=C(/C=C\c1ccccc1)/C=C/c1ccccc1,4%,39%,40.5%,-2%,8%,12.6%,0%,24%,28.2%,-1%,4%,-14.3%,7%,53%,27.9%,-1%,17%,70.8% (active)
O=C(NO)C(=O)Nc1cc(Cl)ccc1Cl,7%,57%,86.8% (active),-8%,90% (active),73% (active),-3%,89% (active),79.8% (active),2%,94% (active),74.5% (active),-28%,94% (active),85.9% (active),-2%,94% (active),77.7% (active)
NC(=S)N1N=C2c3ccccc3CC[C@H]2[C@@H]1c1cccs1,-52%,20%,59.6%,-4%,40%,34.4%,-26%,63%,80.6% (active),0%,42%,43.1%,-11%,70% (active),60.2%,-17%,68%,51.3%
O=C(O)/C=C/C(=O)c1ccc(O)cc1,25%,97% (active),95.7% (active),9%,94% (active),95.8% (active),28%,93% (active),94.6% (active),7%,91% (active),91.3% (active),5%,95% (active),92% (active),32%,98% (active),96% (active)
CN(C)C1=NC2=S(SC(Nc3ccccc3)=N2)S1 (stereo not given),-4%,15%,10.8%,-7%,33%,-1%,10%,28%,-19.1%,10%,24%,-0.75%,3%,20%,44%,24%,43%,-7.4%
CCOc1c(N=Nc2ccc(Cl)cc2)c(-c2ccccc2)nn1C(N)=S,3%,90% (active),93.4% (active),-11%,89% (active),94.7% (active),18%,92% (active),93.9% (active),-13%,87% (active),93.3% (active),1%,92% (active),92.4% (active),0%,90% (active),93.1% (active)
O=C(CC(=O)c1ccncc1)c1ccccc1,7%,96% (active),97.2% (active),7%,90% (active),94.7% (active),1%,93% (active),97% (active),-16%,96% (active),93.8% (active),-1%,98% (active),97.6% (active),0%,99% (active),98% (active)
Clc1ccc([O][In]([O]c2ccc(Cl)cn2)[O]c2ccc(Cl)cn2)nc1,1%,1%,68.2%,8%,8%,72% (active),-1%,-1%,56%,-4%,-4%,38.9%,-26%,-26%,48.2%,-5%,-5%,53.8%
